Measured values reported in PubChem BioAssay (Tox21).
Inconclusive results are not listed. Where a structure was tested more than once in an assay, its records may differ in their call. The source made the active and inactive calls. Unless noted, the call rests on the fitted dose curve; in most records, active means well fitted cell-killing curve with a large enough effect in the repeat runs; inconclusive means weak or mixed curves, or effect the other way; inactive means no such curve, though single readings can be large or run the other way.

Experiment: qHTS assay for small molecule activators of the heat shock response signaling pathway - cell viability counter screen (AID 743209); further: nearly all actives have a fitted effect of over 50% in size
Conditions: HSE-bla HeLa viability, CellTiter-Glo luminescence, 5 h; series mostly up to 62.6 µM; activity change, negative = cytotoxicity: at the top concentration
How it was run: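 Compounds dissolved in DMSO were added to overnight-plated HSE-bla HeLa cells and left 5 h at 37 C. Cell viability was quantified by luminescence using CellTiter-Glo.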
On the % scale 0 is the no-effect control and ±100 the full control effect; potency means the concentration at half of the fitted maximal effect.

Row | SMILES | activity change, negative = cytotoxicity | Potency
1 | COc1cc(/C=C/C(=O)O[C@H]2CC[C@]34C[C@]35CC[C@]3(C)[C@@H]([C@H](C)CCC=C(C)C)CC[C@@]3(C)[C@@H]5CC[C@H]4C2(C)C)ccc1O | 2.81% (inactive) | –
2 | Cc1c(C)c2c(c(C)c1O)CCC(C)(COc1ccc(CC3SC(=O)NC3=O)cc1)O2 (stereo unspecified) | – | inactive
3 | COC(=O)C1=C(C)NC(C)=C(C(=O)OCC(C)C)C1c1ccccc1[N+](=O)[O-] (stereo unspecified) | – | inactive
4 | O=[N+]([O-])c1ccccc1Nc1ccccc1 | 7.22% (inactive) | –
5 | CN(C)c1ccc(SC#N)cc1 | -3.98% (inactive) | –
6 | C1CCCC1 | -0.388% (inactive) | –
7 | CC(C)CCCCCCCCCCCCCCC(=O)O | – | 24.5 µM (active)
8 | CC1=NC(C)OC1C (stereo unspecified) | -0.226% (inactive) | –
9 | C=C(C)C(=O)OCC[N+](C)(C)C | -0.246% (inactive) | –
10 | CCCCCOC(=O)CCCC | -1.89% (inactive) | –
11 | Clc1ccc2nsnc2c1NC1=NCCN1 | 5.12% (inactive) | –
12 | C[C@@H]1C[C@H]2[C@@H]3CCC4=CC(=O)C=C[C@]4(C)[C@@]3(Cl)[C@@H](O)C[C@]2(C)[C@@]1(OC(=O)c1ccco1)C(=O)CCl | -4.3% (inactive) | –
13 | CC(=O)OCC(C)OC(C)=O (stereo unspecified) | 7.9% (inactive) | –
14 | CCCCCCC[N+](CC)(CC)CCCCc1ccc(Cl)cc1 | -27.8% (inactive) | –
15 | O=C1CCCCCN1SSN1CCCCCC1=O | -14.7% (inactive) | –
16 | Cc1cccc(S(=O)(=O)O)c1C | -0.749% (inactive) | –
17 | COc1c(C)c2c(c(O)c1C/C=C(\C)CCC(=O)O)C(=O)OC2 | -4.03% (inactive) | –
18 | CSc1ccc(C(=O)c2[nH]c(=O)[nH]c2C)cc1 | -6.86% (inactive) | –
19 | CCN(C(=O)N(CC)c1ccccc1)c1ccccc1 | 1.43% (inactive) | –
20 | On1ccccc1=S | – | 0.153 µM (active)
21 | Cc1ccc(O)c(C(C)(C)C)c1 | – | 24.5 µM (active) and inactive
22 | O=C1c2ccccc2Cc2ccccc21 | -2.49% [at 81.1 µM] (inactive) | –
23 | CCN1/C(=C/C=C/c2sc3ccccc3[n+]2CC)Sc2ccccc21 | – | 13 µM (active)
24 | O=C(OCC1CO1)C1CCCCC1C(=O)OCC1CO1 (stereo unspecified) | -16.6% (inactive) | –

Experiment: qHTS assay for small molecule activators of the heat shock response signaling pathway (AID 743210; active means well fitted activation curve with a large enough effect in the signal ratio in the repeat runs, with a control signal flat, not every such curve was filed as active; the % refers to the signal ratio;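 on activation: HeLa cells with beta-lactamase reporter driven by heat shock elements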)
Conditions: HeLa HSE-bla reporter, beta-lactamase ratio, 5 h; series mostly up to 62.6 µM; activation: at the top concentration
How it was run: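 Following overnight attachment, HSE-bla HeLa cells received test compounds for 5 h at 37 C; beta-lactamase activity was then detected via FRET substrate fluorescence.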

Row | SMILES | activation | Potency
25 | O=[N+]([O-])c1ccccc1Nc1ccccc1 | -3.44% (inactive) | –
26 | CCCC1O[C@@H]2C[C@H]3[C@@H]4CCC5=CC(=O)C=C[C@]5(C)[C@H]4[C@@H](O)C[C@]3(C)[C@]2(C(=O)CO)O1 (stereo partly specified) | – | inactive
27 | CCCCCCCCCCC=O | -0.225% [at 81.1 µM] (inactive) | –
28 | C1CCCC1 | 0.274% (inactive) | –
29 | CC1=NC(C)OC1C (stereo unspecified) | 2.09% (inactive) | –
30 | C=C(C)C(=O)OCC[N+](C)(C)C | -1.61% (inactive) | –
31 | Clc1ccc2nsnc2c1NC1=NCCN1 | -0.324% (inactive) | –
32 | C[C@@H]1C[C@H]2[C@@H]3CCC4=CC(=O)C=C[C@]4(C)[C@@]3(Cl)[C@@H](O)C[C@]2(C)[C@@]1(OC(=O)c1ccco1)C(=O)CCl | – | 31.6 µM (active)
33 | Cc1cccc(S(=O)(=O)O)c1C | -0.0572% (inactive) | –
34 | COc1c(C)c2c(c(O)c1C/C=C(\C)CCC(=O)O)C(=O)OC2 | -0.204% (inactive) | –
35 | CSc1ccc(C(=O)c2[nH]c(=O)[nH]c2C)cc1 | -0.303% (inactive) | –
36 | CCN(C(=O)N(CC)c1ccccc1)c1ccccc1 | 0.546% (inactive) | –
37 | ON=C1CCCC1 | -0.273% [at 81.1 µM] (inactive) | –
38 | Cc1ccc(O)c(C(C)(C)C)c1 | 5.01% (inactive) | –
39 | O=C1c2ccccc2Cc2ccccc21 | 0.305% [at 81.1 µM] (inactive) | –
40 | C[C@H]1[C@H]2CC[C@H]3[C@@H]4CC=C5C[C@@H](N(C)C)CC[C@]5(C)[C@H]4CC[C@]23CN1C | -0.13% (inactive) | –
41 | O=C(OCC1CO1)C1CCCCC1C(=O)OCC1CO1 (stereo unspecified) | 3.34% (inactive) | –
